Data: PubChem BioAssay AID504727 (Broad Institute, 2011)
Calls of active or inactive are those of the source.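 The calls were made as follows: active = fitted half-maximal concentration AC50 at or below ten times the highest valid tested dose, with signal falling as DNA is displaced (actives reach about 34 µM in these data); inconclusive = flat fit at moderate signal loss, or poor fit quality; inactive = the rest, including signal rising instead of falling.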

experiment: acridine orange-DNA binding displacement – biochemical, fluorescence polarization, cherry-picked samples, set 2, artefact control for KSHV LANA DNA-binding inhibitor project, dose response (AID 504727); settings: series mostly up to 35 µM; activity change, negative = DNA displacement: at the top concentration;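 as to activity change, negative = DNA displacement: 0% = median of neutral control wells and -100% = mitoxantrone positive control wells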

Q: Which “activity change, negative = DNA displacement” value (shortened to “activity change”) does the source give for `CC(C)(CS(=O)(=O)[O-])NC(=O)CC[N+](C)(C)CCO` here?
A: 8.27% (inactive)

Q: With `COc1ccc(C(=O)N/N=C/c2ccc(OC)c(COc3ccccc3)c2)cc1` as the compound, how does the “activity change” value read?
A: 14.2% (inactive)

Q: With `O=C(O)c1ccc2c(c1)[C@@H]1C=CC[C@@H]1[C@H](c1ccccn1)N2` as the compound, how does the “activity change” value read?
A: -0.65% (inactive)

Q: For `Cc1nn(Cc2c(F)c(F)c(F)c(F)c2F)c(C)c1NC(=O)c1ccnn1C`, which “activity change” value is on record?
A: -16.1% (inactive)

Q: With `Cc1ccc(C(=O)c2coc3ccc(O)c(Cl)c23)cc1` as the compound, how does the “activity change” value read?
A: 2.25% (inactive)

Q: For `COc1cccc(NC(=O)CN(C)C(=O)c2cc3ccccc3cc2OC)c1`, which “activity change” value is on record?
A: 4.45% (inactive)

Q: For `O=C(Nc1ccc(Br)cn1)c1cccc2ccccc12`, which “activity change” value is on record?
A: 6.11% (inactive)

Q: For `O=C(COC(=O)c1ccc([N+](=O)[O-])o1)NCCCc1ccccc1`, which “activity change” value is on record?
A: 4.72% (inactive)

Q: With `O=C1c2cccc3c(O)ccc(c23)C(=O)N1c1ccc(Cl)cc1` as the compound, how does the AC50 read?
A: 2.95 µM (active)

Q: Which “activity change” value does the source give for `S=c1[nH]nc([C@@H]2C[C@H]2c2ccccc2)n1-c1ccccc1Cl` here?
A: 2.19% (inactive)

Q: For `CC[C@@]1(O)C(=O)OCc2c1cc1n(c2=O)Cc2cc3c(CN(C)C)c(O)ccc3nc2-1`, which AC50 is on record?
A: 3.8 µM (active)

Q: Which “activity change” value does the source give for `O=C(Cn1c2ccccc2c2nc3n(c(=O)c21)CCS3)Nc1ccccc1C(F)(F)F` here?
A: 20.6% (inactive)

Q: Which “activity change” value does the source give for `Cc1cccc(COc2ccc(/C=N/NC(=O)c3nnn(-c4nonc4N)c3COc3ccc(F)cc3)cc2)c1` here?
A: -3.72% (inactive)

Q: Which “activity change” value does the source give for `COC(=O)c1ccccc1OCC(=O)N1CCN(c2ccc(Cl)cc2)CC1` here?
A: 6.05% (inactive)

Q: Which “activity change” value does the source give for `Cc1cc(-c2nnc(SCC(=O)Nc3ccccc3)n2C)no1` here?
A: 4.5% (inactive)

Q: With `COc1ccc2ccccc2c1C(O)c1nccn1C` (stereo not drawn) as the compound, how does the AC50 read?
A: 4.01 µM (active)

Q: With `O=C(N/N=C/c1ccc(N2CCOCC2)cc1)c1ccccn1` as the compound, how does the “activity change” value read?
A: 5.79% (inactive)

Q: Which “activity change” value does the source give for `CCOC(=O)C1C2C=CC3(CN(c4cccc(Cl)c4)C(=O)C13)O2` (stereo not drawn) here?
A: 1.09% (inactive)

Q: For `CC(=O)OCCCn1c(C)[n+](C)c2cc(Cl)c(Cl)cc21`, which “activity change” value is on record?
A: 4.62% (inactive)

Q: With `O=C(NCc1cccnc1)C(=O)C1C(=O)Nc2ccccc21` (stereo not drawn) as the compound, how does the “activity change” value read?
A: 2.18% (inactive)

Q: With `CN(C)C(=O)c1ccc(NC(=O)COC(=O)C2(c3ccccc3)CCCC2)cc1` as the compound, how does the “activity change” value read?
A: 3.07% (inactive)

Q: With `O=C(O)c1cccc(-n2cccc2/C=C2/NC(=O)N(c3ccc(Cl)cc3)C2=O)c1` as the compound, how does the “activity change” value read?
A: 9.15% (inactive)

Q: With `Cn1c(=O)c(NCCc2ccccc2)c2c3c(cccc31)C(=O)c1ccccc1-2` as the compound, how does the AC50 read?
A: 1.14 µM (active)

Q: With `COCCN(C(=O)CN1CCCc2ccccc21)c1c(N)n(Cc2ccccc2)c(=O)[nH]c1=O` as the compound, how does the “activity change” value read?
A: 8.12% (inactive)

Q: For `Cc1ccc(CSc2ncnc3onc(C)c23)cc1`, which “activity change” value is on record?
A: 2.23% (inactive)

Q: Which “activity change” value does the source give for `Cc1ccc(NC(=O)c2ccc(Cl)c(S(=O)(=O)N3CCc4ccccc43)c2)nc1` here?
A: 5.37% (inactive)

Q: With `CCOC(=O)C1=C(COC(=O)c2ccc([N+](=O)[O-])s2)NC(=O)NC1C` (stereo not drawn) as the compound, how does the “activity change” value read?
A: -1.59% (inactive)

Q: With `O=C(NCCCO)c1ccc2nc(-c3ccco3)c(-c3ccco3)nc2c1` as the compound, how does the “activity change” value read?
A: -3.41% (inactive)

Q: With `Cc1nc2c(=O)[nH]c(=S)[nH]c2[nH]c1=O` as the compound, how does the “activity change” value read?
A: 9.35% (inactive)

Q: Which “activity change” value does the source give for `O=C(O)c1cccc(NC2=Nc3cccc4cccc2c34)c1` here?
A: 3.7% (inactive)

Q: With `CCN(Cc1ccccc1)C(=O)c1cccc(S(=O)(=O)N2CCN(Cc3ccccc3)CC2)c1` as the compound, how does the “activity change” value read?
A: 6.01% (inactive)

Q: Which “activity change” value does the source give for `COc1ccc(CNC(=O)C2CCC(CNC(=O)[C@@H]3Cc4ccccc4CN3)CC2)cc1` (stereo partly drawn) here?
A: 2.09% (inactive)

Q: With `COCCN(CCOC)Cc1c(O)ccc2c1O/C(=C\c1ccco1)C2=O` as the compound, how does the AC50 read?
A: 27.5 µM (active)

Q: With `O=c1ccc2cc3c4c(c2o1)CCCN4CCC3` as the compound, how does the AC50 read?
A: 15.1 µM (active)

Q: For `O=c1c2c(nc3cc(-c4ccc(F)cc4)[nH]n13)CCC2`, which “activity change” value is on record?
A: 2.38% (inactive)

Q: For `Cc1cc(C)n(CCC(=O)N/N=C/c2ccc(O)cc2O)n1`, which “activity change” value is on record?
A: 4.84% (inactive)

Q: For `O=C(Nc1cc(Cl)ccc1-n1cncn1)c1cccs1`, which “activity change” value is on record?
A: 5.05% (inactive)

Q: For `COc1cccc(OC)c1C(=O)Nc1cc(C)on1`, which “activity change” value is on record?
A: 1.43% (inactive)
